High-throughput results: PubChem BioAssay, several laboratories
The list is not random: actives were taken first. Their share in the collection is about 4.9%.
tim23-1 inh = growth inhibitors of tim23-1 mutant yeast, primary screen, luminescence, uHTS. S. cerevisiae tim23-1 growth, BacTiter-Glo luminescence, 24 h. inhibition, % at 20 µM. 1.3% of 330,000 active;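 active means growth inhibition of the mutant yeast at or above 50%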;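 further: temperature-sensitive mutant grown at 25 °C; plate controls were DMSO-treated mutant yeast for no effect and medium wells lacking yeast for full effect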
NLRP3 yeast inh = NALP3 inflammasome inhibitors in reconstituted yeast, primary screen, luminescence, uHTS | Yeast reconstituted NLRP3/ASC/caspase-1, beta-gal luminescence, 24 h | inhibition, % at 10 µM | 0.39% of 330,000 active;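 active means inhibition of 50% or more; inactive means inhibition below 50%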;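 further: plate controls were induced DMSO wells for no effect and uninduced yeast grown without galactose for full effect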
TIM10 inh = growth inhibitors of isogenic TIM10 control yeast, primary screen, counter-screen for tim10-1 yeast inhibitor project, luminescence, uHTS; S. cerevisiae TIM10 strain growth, BacTiter-Glo luminescence, 24 h; inhibition, % at 10 µM; 1.4% of 330,000 active; AID 463195, 2010;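 active means inhibition of 40% or more at the single tested concentration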;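 further: wild-type TIM10 isogenic control strain grown at permissive 25 °C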
NALP1 yeast inh = NALP1 inflammasome inhibitors in reconstituted yeast, colorimetric, S. cerevisiae, triplicate retest; S. cerevisiae NALP1/ASC/caspase-1 growth, X-gal OD620, 72 h; inhibition, % at 10 µM; 0.61% of 280,000 active; AID 2071, 2009; in the data active means inhibition mostly above about 24%, no sharp cut-off; inactive means mostly below about 32%
SKKanGAS inh = S. pyogenes SKKanGAS growth inhibitors in kanamycin, primary screen, streptokinase expression inhibitor project, SKKanGAS strain, BacTiter-Glo luminescence; 1.3% of 300,000 active; 6 h; inhibition, % at 7.5 µM; AID 1662, 2009;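 active means mean replicate score, as percent of positive control median, at least 50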;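 further: strain carries kanamycin resistance gene driven by streptokinase promoter and grows in 40 µg/ml kanamycin; loss of luminescence reflects streptokinase promoter inhibition or plain growth inhibition; 0% = median of DMSO wells and 100% = positive control at its reference dose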
tim10-1 inh = growth inhibitors of tim10-1 mutant yeast, primary screen, luminescence, uHTS. S. cerevisiae tim10-1 ts strain growth, BacTiter-Glo, 24 h. 2.2% of 330,000 active. inhibition, % at 20 µM;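 active means inhibition of at least 40%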;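 further: mutant grown at 25 °C; 0% = DMSO wells with yeast and 100% = wells holding no yeast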
TIM10 conf = growth inhibitors of wild-type TIM10 yeast, confirmation, counter-screen for tim10-1 synthetic lethality project, single concentration, luminescence, S. cerevisiae; S. cerevisiae tim10 strain growth, BacTiter-Glo luminescence, 24 h; 63% of 4,600 active; inhibition, % at 10 µM; shares compounds with TIM10 inh;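 active means inhibition of yeast growth at or above a set limit in either of two replicates at 10 µM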;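 further: this counterscreen used the strain with wild-type TIM10; 0% = yeast with DMSO and 100% = medium wells lacking yeast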
The depositor's hits bear a star; ? = inconclusive; nt = not tested or not shown.

SMILES	tim23-1 inh	NLRP3 yeast inh	TIM10 inh	NALP1 yeast inh	SKKanGAS inh	tim10-1 inh	TIM10 conf
Cc1cc(Nc2cccc(Br)c2)c2ccccc2n1	3	11	16	nt	21	6	nt
N#Cc1nc(-c2ccccc2F)oc1N1CCN(C(=O)c2ccco2)CC1	9	23	-21	1	21	16	nt
CCN(CC)C(=O)Oc1ccc2c(=O)c(-c3ccc(OC)cc3)coc2c1	31	8	27	-1	4	26	nt
O=C(O)c1nnn(-c2cc(C(F)(F)F)cc(C(F)(F)F)c2)c1-c1ccccc1	5	-7	41*	11	-5	0	12
COC(=O)C1=C(C)N(c2ccc(C)c(C)c2)/C(=C/c2cccs2)C1=O	40	19	50*	10	4	23	47*
C=CCNC(=S)N/N=C(\C)c1cccc(OC)c1	44	-1	41*	1	0	27	20
O=C(Nc1ccc(NC(=O)c2cccs2)cn1)c1ccccc1	19	25	42*	-23	-9	-17	30*
Cc1ccc(NC(=S)Nc2ccc(OC(F)F)c(Cl)c2)cc1F	40	22	42*	9	?	37	36*
O=C(Nc1cccc(O)c1)c1ccc(C(F)(F)F)cc1	0	20	-1	-5	5	-4	nt
O=C(CCS(=O)(=O)c1ccccc1)Nc1ncc([N+](=O)[O-])s1	35	-3	41*	-20	-4	25	33*
O=C(NC1=NCCS1)c1cc(-c2cccc(Br)c2)nc2ccccc12	47	13	43*	20	4	36	10
Cc1ccc2nc(-c3sc4nc(C)ccc4c3N)[nH]c2c1	35	22	63*	11	7	19	48*
CCN(CC(=O)NC1CCCC1)S(=O)(=O)c1ccc(Br)cc1	2	8	-8	-7	5	2	nt
Cc1cc(C)nc(OC(C(=O)O)C(OCc2ccccc2)(c2ccccc2)c2ccccc2)n1 (configuration not stated)	-1	19	97*	5	4	-1	6
C/C(=N/NC(=O)CCCOc1ccc(Cl)cc1Cl)c1ccc(C)o1	-3	10	-6	22	4	-6	nt
CC(=O)NC(c1cc(F)c2cccnc2c1O)C1CC1 (configuration not stated)	29	13	0	nt	nt	25	nt
Cc1ccc(C(=O)OCC(=O)NCCc2ccc(F)cc2)cc1S(=O)(=O)N1CCOCC1	20	1	6	nt	nt	6	nt
COc1ccc(C(=O)OCC(=O)NCC2CCCCC2)cc1F	17	-5	-4	nt	nt	34	nt
C/C(=N\NC(=S)NCCc1ccccc1)c1cccc(Br)c1	10	31	37	17	21	17	nt
CCN(C(=O)CSc1nncs1)c1c(N)n(Cc2ccccc2)c(=O)[nH]c1=O	8	-7	-1	9	-7	-5	nt
Cc1cc(OC(=O)c2ccc(C)c(C)c2)c([N+](=O)[O-])c(=O)[nH]1	-5	22	-15	9	3	-16	nt
COc1cc(SC)ccc1C(=O)OCC(=O)N1CC(=O)Nc2ccccc21	13	10	-2	nt	nt	13	nt
CCOC(=O)N1C(=O)[C@](CC)(c2ccccc2)N1C(=O)OCC	17	3	15	29	8	2	nt
Cc1ccc(NC2=Nc3ccccc3N3C2=Nc2c(c(C)nn2-c2ccccc2)C3c2ccc(O)c(O)c2)cc1 (configuration not stated)	nt	nt	nt	-7	nt	nt	nt
Cc1ccc(N2C(=O)c3cccc(Oc4ccc(Cl)cc4)c3C2=O)c(C)c1	29	-9	42*	27	-10	23	24
C/C(=N\NC(=S)NC1CCCCC1)c1ccc(O)cc1	40	-5	49*	17	-4	32	42*
Cn1c(/C=C/c2ccccc2)nc2ccccc21	49	42	55*	13	22	20	48*
